# Pf growth 96h: inhibits malaria parasite growth, 96 h; P. falciparum luciferase reporter growth, 96 h; Potency, µM (titrated, usually from 28.7 µM), hits mostly inhibitors; 6.9% of 320,000 active
#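 Two parasite generations (96 h, 37 C, 5% CO2) of compound exposure in infected erythrocytes (0.05% parasitemia, 2% hematocrit). Luciferase-reporter P. falciparum; decreased luminescence indicates inhibited growth, aimed at apicoplast-acting delayed death.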
# Shiga toxin inh: inhibitors of Shiga toxin in Vero cells. Vero cells, Shiga toxin protein synthesis inhibition reporter. inhibition, % at 38.7 µM. 9.2% of 290,000 active. AID 2315; in the data active = inhibition mostly above about 28%, no sharp cut-off; inactive = mostly below about 43%
# HCV inh: HCV inhibition; 3.4% of 340,000 active; AID 651820; Potency, µM (highest dose often 41.8 µM), actives largely listed as inhibitors; Huh7.5.1 HCVcc-Cre infection, luciferase reporter, 44 h
#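 Compounds are dispensed onto cells plated 4 h earlier at 1,000 per well, with HCVcc-Cre virus (about 0.5 moi) added next. Following 44 h of culture, luminescent signal is measured for 15 sec after 15 min with substrate at room temperature.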
# AMA1-RON2 inh: AMA1-RON2 (P. falciparum) interaction inhibition; AID 720542; Potency, µM (highest dose often 58.2 µM), usual class: inhibitors; 0.2% of 360,000 active; AlphaScreen AMA1-biotinylated RON2 peptide binding; also: nearly all actives have a fitted effect of over 45% in size
#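 AMA1 (3D7) with his tag at 25 nM final met compounds first, then biotinylated RON2 peptide at 25 nM; detection used donor plus acceptor beads, 10 µg/mL apiece, read by AlphaScreen after 30 min at room temperature.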
# Pf growth 48h: P. falciparum growth inhibition at 48 hours (one generation); P. falciparum luciferase growth in erythrocytes, 48 h; 5.9% of 310,000 active; Potency, µM (titrated, usually from 28.7 µM), most hits filed as inhibitors; AID 504832
#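 Compounds are pin-transferred into medium, infected erythrocytes (2% hematocrit, 0.1% parasitemia final) are added, and plates sit one parasite generation at 37 C in 5% CO2. Detection reagent is then added and luminescence measured.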
# Cycloheximide cs: counter-screen for Shiga toxin inhibitors: cycloheximide protein synthesis inhibition; cell reporter, cycloheximide protein synthesis inhibition counterscreen; max response, %; 12% of 300,000 active; in the data active = max response mostly above about 13%, no sharp cut-off; inactive = mostly below about 14%; also: read at 38.3 µM for the half of the compounds with a filed dose
# Hits are given with their value; i = inactive; ? = inconclusive; nt = not tested or not shown; + = active, no number; [ ] = remark or other dose. Only some compounds are listed: those with a hit (about 21% of all), similar ones and a draw of the others. Unless noted, calls follow the shape of the dose curve; as a rule, active = well fitted curve in the direction sought with a large enough effect; inconclusive = small, poorly fitted or top-dose-only effect, or another doubt; inactive = no such curve, though single readings can be large; an effect the other way counts as inactive or inconclusive.
SMILES,Pf growth 96h,Shiga toxin inh,HCV inh,AMA1-RON2 inh,Pf growth 48h,Cycloheximide cs
C/C(N)=C(/C#N)C(=O)COC(=O)c1cc(C)n(-c2ccc(F)cc2)c1C,3.3µM,96,?,i,8.3µM,72
COc1ccccc1N1CCN(C(=O)c2cccc(N3C(=O)NC4CC3(C)Oc3ccccc34)c2)CC1 (centres undefined),i,i,i,i,12µM,i
CCCCN(CC)CCNC(=O)c1cc2c(-c3ccccc3F)nn(C)c2s1,i,i,?,i,2.1µM,i
COc1ccc(CN2CCC[C@]3(N[C@H](c4ccc(C(F)(F)F)cc4)[C@@H]4C(=O)N(C)C(=O)[C@@H]43)C2=O)cc1,nt,nt,nt,i,nt,nt
CCCCNC(=O)C1(C)CCCCN1C(=O)c1ccc(C)c(F)c1 (centres undefined),nt,nt,nt,i,nt,nt
CC(C)C(=O)Nc1nnc(-c2ccco2)s1,i,95.1,i,i,i,29.4
Oc1ccc(C[C@@H]2CNCCN2CCC23CC4CC(CC(C4)C2)C3)cc1,2.1µM,nt,?,i,10µM,nt
Cc1nc2oc3c(NCc4ccccc4)ncnc3c2c2c1COC(C)(C)C2,?,i,i,i,12µM,i
Cc1cc(C(=O)CSc2nnc(-c3cccnc3)n2-c2ccccc2F)c(C)n1CC1CCCO1 (centres undefined),15µM,i,i,i,nt,i
COc1ccc(NCc2nnc(-c3ccccc3)o2)cc1,?,28,?,i,i,20
COc1ccc(CNC(=O)CNC(=O)c2c(C)nn(C)c2Cl)cc1,i,i,i,i,i,i
N#Cc1c([N+](=O)[O-])cc([N+](=O)[O-])cc1S(=O)(=O)Cc1ccccc1,i,nt,10µM,i,i,nt
CCn1c(CC(=O)Nc2cccc(OC)c2)nnc1SCC(=O)N1CCN(c2ccccc2)CC1,i,i,i,i,i,i
Cn1c(=O)n(C)c2cc(N3CCOCC3)c(NC(=O)c3cccc(Cl)c3)cc21,1.7µM,i,?,i,i,i
NC(N)=NCCC[C@H](N)C(=O)NCC(=O)N[C@@H](CC(=O)O)C(=O)O,nt,i,nt,nt,nt,i
CN(C)S(=O)(=O)Oc1ccc(C(=O)Nc2cccc(Cl)c2)cc1,i,89,i,i,i,56
CSCCNC(=O)Nc1c(-c2c(Cl)cccc2Cl)noc1C,i,i,i,i,i,i
O=C(COc1ccc2ccc(=O)oc2c1)NCCCn1ccnc1,i,i,i,i,i,i
CN(Cc1ccc2nonc2c1)Cc1nc(CC2CC2)no1,2.33µM,i,i,i,i,i
O=C(/C=C/c1ccc(OC(F)F)cc1)Nc1cccc(S(=O)(=O)N2CCOCC2)c1,?,41,5.6µM,i,i,25
CCN(CC)c1ccc(/C=N/N2C(=O)c3ccccc3C2=O)c(O)c1,?,i,i,i,i,i
CCOC(=O)C1CCN(C(=O)CNC(=O)Cn2c(C)cc3ccccc3c2=O)CC1,3.29µM,i,i,i,i,i
Cn1c(=O)n(CC(=O)N2CCN(c3nnc(-c4ccccc4)c4ccccc34)CC2)c2ccccc21,13µM,i,?,i,i,i
O=c1[nH]c(NCc2ccccc2)nc2c1CCCC2,8.3µM,i,i,i,13µM,i
O=C(CSc1ncn[nH]1)NCc1ccccc1,i,i,i,i,i,i
SMILES,Pf growth 96h,Shiga toxin inh,HCV inh,AMA1-RON2 inh,Pf growth 48h,Cycloheximide cs
O=C(N/N=C1/CCCc2ccccc21)c1cc([N+](=O)[O-])cc([N+](=O)[O-])c1,i,i,nt,nt,i,i
COc1ccc(-c2cc(=O)oc3cc(OCC(=O)N(C)C)ccc23)cc1,10µM,i,i,i,?,i
CC[C@H](C)[C@H]1CNC(=S)N1CC1CCN(CCC(C)C)CC1,nt,nt,nt,i,nt,nt
COc1ccc(Nc2nnc(-c3ccncc3)s2)cc1Cl,?,70.8,i,i,i,48.9
Cc1ccc(-c2cnc3n2CCCCC3)cc1,?,i,?,i,i,i
CC(C)(C)/C(O)=C/c1nc2cc(Cl)ccc2oc1=O,5.86µM,i,i,i,9.28µM,i
COCCOC(=O)c1c(C)n(C)c2ccc(OC(=O)c3c(OC)cccc3OC)cc12,?,i,?,i,1.9µM,i
COCCn1nnnc1CN1CCN2CCCC2C1 (centres undefined),nt,i,i,?,i,i
Cc1nc2ccccc2c(=O)n1/N=C/c1ccc(O)cc1O,i,i,i,i,i,i
CCN(CC)c1ccc(/C=N/NC(=O)c2ccc(O)cc2)cc1,nt,116,nt,nt,nt,49
COc1ccc(-c2sc3cc4c(cc3c2C#CC2(N)CCCCC2)OCO4)cc1,?,nt,22µM,i,13µM,nt
O=C(Nc1cc(C(F)(F)F)cc(C(F)(F)F)c1)[C@H]1O[C@@H](n2ccc(=O)[nH]c2=O)[C@H](O)[C@@H]1O,nt,nt,nt,i,nt,nt
Cc1ccc(CNC(=O)c2cc3cc(Br)ccc3oc2=N)cc1,i,i,i,i,i,i
CCOC(=O)C1CCN(C(=O)c2cc3c(=O)n4cccc(C)c4nc3s2)CC1,i,i,i,i,i,i
CC1CCN(c2nc3ccc(C(=O)N4CCN(Cc5ccc6c(c5)OCO6)CC4)cc3s2)CC1,4.15µM,+,3.16µM,i,nt,135.6
Cc1nn(-c2ccccc2)c(Cl)c1/C=N/NC(=O)c1cccc(S(=O)(=O)N2CCCC2)c1,i,i,?,i[11.6 µM],i,i
C[C@@H]1O[C@H](C2CCCC2)Cc2[nH]c(=S)[nH]c(=O)c21,nt,nt,nt,i,nt,nt
COC(=O)[C@@]1(C(C)C)N=C(c2cc(OC)c(OC)c(OC)c2)[C@]2(O1)C(=O)Nc1ccccc12,nt,nt,nt,i,nt,nt
O=C(COC(=O)CCc1ccccc1)Nc1cc([N+](=O)[O-])ccc1F,i,i,i,i,?,i
C(CNC1C2CC3CC(C2)CC1C3)CN1CCOCC1 (centres undefined),i,i,i,i,i,i
Cn1c(/C=C/c2ccc([N+](=O)[O-])o2)nc2ccccc2c1=O,?,i,2µM,i,?,i
CN1CCc2c(sc(NC(=O)c3ccc(S(=O)(=O)N4CCCC4)cc3)c2C(N)=O)C1,?,i,i,i,?,i
CC(=O)Nc1cccc(NC(=O)c2cccc3cccnc23)c1,i,i,i,i,?,19
O=C1CN(C(=O)COC(=O)CCC(=O)c2ccc(F)cc2)c2ccccc2N1,nt,nt,i,i,nt,nt
COc1nccc(NCc2ccccc2)c1C#N,nt,nt,i,i,nt,nt
SMILES,Pf growth 96h,Shiga toxin inh,HCV inh,AMA1-RON2 inh,Pf growth 48h,Cycloheximide cs
O=C(Nc1ccccn1)c1ccc2nc(-c3ccccc3)c(-c3ccccc3)nc2c1,i,i,nt,nt,i,i
COc1cc(NC(=O)COc2cc3oc(=O)cc(C)c3cc2Cl)cc(OC)c1OC,i,i,i,i,i,i
CCN(C(=O)c1cc2c(=O)n3cccc(C)c3nc2n1CCCOC)C1CCCCC1,9.28µM,i,?,i,?,i
COc1cc(-c2nnc(SCC3(c4ccc(Br)cc4)OCCO3)o2)cc(OC)c1OC,13µM,i,?,i,10µM,i
Cc1ccc2sc(N3CCN(CCNC(=O)c4ccco4)CC3)nc2c1C,?,nt,?,i,?,nt
NC(=O)C1CCN(C(=O)c2ccc3c(=O)n(Cc4ccco4)c(SCc4ccc([N+](=O)[O-])cc4)nc3c2)CC1,?,i,i,i,12µM,i

# Screening data deposited in PubChem by National Center for Advancing Translational Sciences (NCATS).
